Active and inactive are the calls of the source.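 Rule for the calls: active = compounds whose cell count with miR-34 switched on is under 0.7 times the count with it off; inactive = the rest.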
Assay: sensitizers of A549 cells to miR-34 induction, primary screen, imaging, A549 dox-inducible miR-34, nuclei and caspase counts (AID 1347080); note: test concentration not given here
Conditions: A549 miR-34 inducible, Hoechst nuclei count, 48 h; stronger effect = lower value; cell number ratio, induced over uninduced

Row | Structure (SMILES) | fold change
1 | CCCCC[C@H](O)C/C=C1/C(=O)C[C@H](O)[C@@H]1C/C=C\CCCC(=O)O | 0.935 (inactive)
2 | CCCCC/C=C\C=C1\C(=O)CC[C@@H]1C/C=C\CCCC(=O)O | 0.94 (inactive)
3 | COc1ccc(C2=N[C@@H](c3ccc(Cl)cc3)[C@@H](c3ccc(Cl)cc3)N2C(=O)N2CCNC(=O)C2)c(OC(C)C)c1 | 1.1 (inactive)
4 | COC(=O)C1=CC[C@@]23CC[C@@H]([C@@](C)(/C=C/C=C(\C)C(=O)O)OC2=O)[C@@]3(OC(C)=O)CC1 | 1.15 (inactive)
5 | O=C(O)COc1ccc(C(=O)c2cccs2)c(Cl)c1Cl | 0.964 (inactive)
6 | COc1ccc2c(c1)c(CC(=O)NCCc1ccccc1)c(C)n2C(=O)c1ccc(Cl)cc1 | 1.02 (inactive)
7 | CC(C)OC(=O)CCC/C=C\C[C@@H]1[C@@H](/C=C/C(=O)COc2cccc(C(F)(F)F)c2)[C@H](O)C[C@@H]1O | 0.979 (inactive)
8 | CCCCC[C@@H](O)/C=C/[C@H]1C(=O)C[C@H](O)[C@@H]1C/C=C\CCCC(=O)O | 0.996 (inactive)
9 | CCCCCCCCCCCCCCCC(=O)N[C@H]1CCOC1=O | 0.999 (inactive)
10 | COC(=O)CCCCCC[C@@H]1[C@@H](CCC(O)C#Cc2ccccc2F)[C@H](O)C[C@@H]1O (stereo partly drawn) | 1.01 (inactive)
11 | CCCCCCCCCCCCCCCC(=O)NC(CO)CO | 0.966 (inactive)
12 | COc1ccc(/C=C/c2cc(O)cc(O)c2)cc1O | 0.915 (inactive)
13 | C=C1C(=O)O[C@H](CCCCCCCC)[C@H]1C(=O)O | 1.04 (inactive)
14 | CCCCC[C@H](O)/C=C/[C@@H]1[C@H]2C/C=C\CCCC(=O)O[C@H]2C[C@H]1O | 0.977 (inactive)
15 | CCCCC[C@H](O)/C=C/[C@H]1CC[C@@H](O)[C@@H]1C/C=C\CCCC(=O)O | 0.973 (inactive)
16 | CCCCC[C@H](O)/C=C/[C@@H]1[C@H](CCCCCCC(=O)O)[C@@H](O)C[C@H]1O | 0.957 (inactive)
17 | CC/C=C\C/C=C\C/C=C\C/C=C\CCCCCCC(=O)OCC | 0.858 (inactive)
18 | CCCCCCCCCCCCCC(=O)O | 1.04 (inactive)
19 | CCCCCC(=O)/C=C/[C@@H]1[C@H](C/C=C\CCCC(=O)O)[C@H](O)C[C@H]1O | 0.99 (inactive)
20 | COc1ccc(C[C@H](N)C(=O)N[C@H]2[C@@H](O)[C@H](n3cnc4c(N(C)C)ncnc43)O[C@@H]2O)cc1 | 0.887 (inactive)

Row | Structure (SMILES) | fold change
21 | CCCCCCCCCCCCCCCCC/C=C\C(=O)O | 0.872 (inactive)
22 | CCCCC[C@H](O)/C=C/[C@H]1[C@H](O)CC(=O)[C@H]1C/C=C\CCCC(=O)OC(C)C | 0.953 (inactive)
23 | CCCCC/C=C\C/C=C\C/C=C\C/C=C\CCCC(=O)SCC(O)CO (stereo not drawn) | 0.986 (inactive)
24 | CS(=O)(=O)NC(=O)CCC/C=C\C[C@H]1C(=O)C[C@@H](O)[C@@H]1/C=C/[C@@H](O)COc1ccccc1 | 0.897 (inactive)
25 | O=C(CCc1ccc(O)c(O)c1)N[C@@H](CC(=O)OCc1ccccc1)C(=O)OCc1ccccc1 | 1.01 (inactive)
26 | CCCCC[C@](C)(O)/C=C/[C@@H]1[C@@H](C/C=C\CCCC(=O)OC)[C@@H](O)C[C@H]1O | 0.977 (inactive)
27 | CCCCCCCCCCCCCCCCCC(=O)NCCO | 0.986 (inactive)
28 | CCCCC(C)(C)[C@H](O)/C=C/[C@H]1CCC(=O)[C@@H]1C/C=C\CCCC(=O)O | 0.973 (inactive)
29 | CC(C)OC(=O)CCC/C=C\C[C@@H]1[C@@H](/C=C/[C@H](O)CCc2ccccc2)[C@H](O)C[C@@H]1O | 0.945 (inactive)
30 | COC(=O)CCC[C@H](O)[C@H](O)CO | 1.05 (inactive)
31 | CCCCCCCC/C=C\CCCCCCCCCCCC(=O)O | 1.01 (inactive)
32 | O=C(O)/C=C/CCCCCCCCC(=O)O | 0.99 (inactive)
33 | CCCCCCCCCCCCCCCCCCCCCCC(=O)OCC | 0.908 (inactive)
34 | CCCCC[C@H](O)/C=C/[C@@H]1[C@H]2C/C(=C\CCCC(=O)O)C[C@H]2C[C@H]1O | 0.922 (inactive)
35 | COc1c(O)c2c(=O)cc(OC)c3c4c(OC)cc(=O)c5c(O)c(OC)c(C[C@@H](C)OC(=O)c6ccccc6)c(c(c1C[C@@H](C)OC(=O)Oc1ccc(O)cc1)c23)c54 | 0.961 (inactive)
36 | CCCCCCCC/C=C\CCCCCCCC(=O)Nc1c(C(C)C)cccc1C(C)C | 0.999 (inactive)
37 | CCCCN=C(N)NO | 1.06 (inactive)
38 | C=CCN(C)CCCCCCOc1ccc(C(=O)c2ccc(Br)cc2)c(F)c1 | 1.01 (inactive)
39 | CC(CN1CCC(n2c(=O)[nH]c3cc(Cl)ccc32)CC1)NC(=O)c1ccc2ccccc2c1 (stereo not drawn) | 1.08 (inactive)

Same assay, conditions: A549 miR-34 inducible, Hoechst nuclei count, 48 h; measured here: relative caspase fold change +Dox/-Dox

Row | Structure (SMILES) | fold change
40 | CCCCC[C@H](O)C/C=C1/C(=O)C[C@H](O)[C@@H]1C/C=C\CCCC(=O)O | 1.09
41 | CCCCC/C=C\C=C1\C(=O)CC[C@@H]1C/C=C\CCCC(=O)O | 0.792
42 | COc1ccc(C2=N[C@@H](c3ccc(Cl)cc3)[C@@H](c3ccc(Cl)cc3)N2C(=O)N2CCNC(=O)C2)c(OC(C)C)c1 | 0.974
43 | COC(=O)C1=CC[C@@]23CC[C@@H]([C@@](C)(/C=C/C=C(\C)C(=O)O)OC2=O)[C@@]3(OC(C)=O)CC1 | 0.682
44 | O=C(O)COc1ccc(C(=O)c2cccs2)c(Cl)c1Cl | 0.701
45 | COc1ccc2c(c1)c(CC(=O)NCCc1ccccc1)c(C)n2C(=O)c1ccc(Cl)cc1 | 0.638
46 | CC(C)OC(=O)CCC/C=C\C[C@@H]1[C@@H](/C=C/C(=O)COc2cccc(C(F)(F)F)c2)[C@H](O)C[C@@H]1O | 1.05
47 | CCCCC[C@@H](O)/C=C/[C@H]1C(=O)C[C@H](O)[C@@H]1C/C=C\CCCC(=O)O | 1.65
48 | CCCCCCCCCCCCCCCC(=O)N[C@H]1CCOC1=O | 1.15
49 | COC(=O)CCCCCC[C@@H]1[C@@H](CCC(O)C#Cc2ccccc2F)[C@H](O)C[C@@H]1O (stereo partly drawn) | 0.855
50 | CCCCCCCCCCCCCCCC(=O)NC(CO)CO | 0.974
51 | COc1ccc(/C=C/c2cc(O)cc(O)c2)cc1O | 0.703
52 | C=C1C(=O)O[C@H](CCCCCCCC)[C@H]1C(=O)O | 0.706
53 | CCCCC[C@H](O)/C=C/[C@@H]1[C@H]2C/C=C\CCCC(=O)O[C@H]2C[C@H]1O | 1.29
54 | CCCCC[C@H](O)/C=C/[C@H]1CC[C@@H](O)[C@@H]1C/C=C\CCCC(=O)O | 1.34
55 | CCCCC[C@H](O)/C=C/[C@@H]1[C@H](CCCCCCC(=O)O)[C@@H](O)C[C@H]1O | 1.43
56 | CC/C=C\C/C=C\C/C=C\C/C=C\CCCCCCC(=O)OCC | 2.1
57 | CCCCCCCCCCCCCC(=O)O | 1.03
58 | CCCCCC(=O)/C=C/[C@@H]1[C@H](C/C=C\CCCC(=O)O)[C@H](O)C[C@H]1O | 3.22
59 | COc1ccc(C[C@H](N)C(=O)N[C@H]2[C@@H](O)[C@H](n3cnc4c(N(C)C)ncnc43)O[C@@H]2O)cc1 | 1.17

Row | Structure (SMILES) | fold change
60 | CCCCCCCCCCCCCCCCC/C=C\C(=O)O | 1
61 | CCCCC[C@H](O)/C=C/[C@H]1[C@H](O)CC(=O)[C@H]1C/C=C\CCCC(=O)OC(C)C | 1.45
62 | CCCCC/C=C\C/C=C\C/C=C\C/C=C\CCCC(=O)SCC(O)CO (stereo not drawn) | 0.486
63 | CS(=O)(=O)NC(=O)CCC/C=C\C[C@H]1C(=O)C[C@@H](O)[C@@H]1/C=C/[C@@H](O)COc1ccccc1 | 1.55
64 | O=C(CCc1ccc(O)c(O)c1)N[C@@H](CC(=O)OCc1ccccc1)C(=O)OCc1ccccc1 | 0.94
65 | CCCCC[C@](C)(O)/C=C/[C@@H]1[C@@H](C/C=C\CCCC(=O)OC)[C@@H](O)C[C@H]1O | 1.61
66 | CCCCCCCCCCCCCCCCCC(=O)NCCO | 1.01
67 | CCCCC(C)(C)[C@H](O)/C=C/[C@H]1CCC(=O)[C@@H]1C/C=C\CCCC(=O)O | 1.01
68 | CC(C)OC(=O)CCC/C=C\C[C@@H]1[C@@H](/C=C/[C@H](O)CCc2ccccc2)[C@H](O)C[C@@H]1O | 1.74
69 | COC(=O)CCC[C@H](O)[C@H](O)CO | 0.845
70 | CCCCCCCC/C=C\CCCCCCCCCCCC(=O)O | 0.826
71 | O=C(O)/C=C/CCCCCCCCC(=O)O | 1.16
72 | CCCCCCCCCCCCCCCCCCCCCCC(=O)OCC | 0.513
73 | CCCCC[C@H](O)/C=C/[C@@H]1[C@H]2C/C(=C\CCCC(=O)O)C[C@H]2C[C@H]1O | 1.13
74 | COc1c(O)c2c(=O)cc(OC)c3c4c(OC)cc(=O)c5c(O)c(OC)c(C[C@@H](C)OC(=O)c6ccccc6)c(c(c1C[C@@H](C)OC(=O)Oc1ccc(O)cc1)c23)c54 | 0.723
75 | CCCCCCCC/C=C\CCCCCCCC(=O)Nc1c(C(C)C)cccc1C(C)C | 0.853
76 | CCCCN=C(N)NO | 1.14
77 | C=CCN(C)CCCCCCOc1ccc(C(=O)c2ccc(Br)cc2)c(F)c1 | 0.704
78 | CC(CN1CCC(n2c(=O)[nH]c3cc(Cl)ccc32)CC1)NC(=O)c1ccc2ccccc2c1 (stereo not drawn) | 1.2

Source: PubChem BioAssay
